Active and inactive are the calls of the source. The calls were made as follows: active = hit-call score of the fitted dose curve at least 0.9, where 1 is the maximum; inactive = score below 0.9.
experiment: CEETOX_H295R_OHPREG: CeeTox H295R High-throughput Steroidogenesis Assay for OH-Pregnenolone (OHPREG) (AID 2283434); conditions: actives raise or lower the signal
Summary of the method: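 H295R, 10 uM forskolin pre-stim 48 h; test chemical 48 h, 0.1% DMSO final. MTBE extraction, reverse-phase C18 HPLC-ESI+ MS/MS of medium. Gain/loss vs DMSO; viability by MTT in same wells.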

SMILES | outcome | AC50
CN(C)c1ccc2nc3ccc(=[N+](C)C)cc-3sc2c1 | inactive | 
O=C(OCc1ccccc1)c1ccc(O)cc1 |  | 30.5 µM (active)
C=C[C@@]1(C)CC(=O)[C@]2(O)[C@@]3(C)[C@@H](O)CCC(C)(C)[C@@H]3[C@H](O)[C@H](OC(C)=O)[C@@]2(C)O1 |  | 0.817 µM (active)
COc1ccc(-c2coc3cc(O)cc(O)c3c2=O)cc1 |  | 7.39 µM (active)
C=CC(=O)OCCCCCCOC(=O)C=C | inactive | 
CC(C)(c1ccccc1)c1ccc(Nc2ccc(C(C)(C)c3ccccc3)cc2)cc1 |  | 1.54 µM (active)
CCOC(=O)C1=NN(c2ccc(Cl)cc2Cl)C(C)(C(=O)OCC)C1 (configuration not stated) | inactive | 
Cc1ccc([N+](=O)[O-])cc1N | inactive | 
CCN1CN(CC)CN(CC)C1 | inactive | 
COc1ccc(C(=O)c2ccccc2)c(O)c1 | inactive | 
O=C(O)c1cc(O)c2ccccc2c1O | inactive | 

experiment: CEETOX_H295R_OHPROG: CeeTox H295R High-throughput Steroidogenesis Assay for OH-Progesterone (OHPROG) (AID 2283435); conditions: actives raise or lower the signal;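 as to AC50: human adrenal H295R cells primed 48 h with 10 µM forskolin; 17alpha-hydroxyprogesterone secreted into medium measured by HPLC-MS/MS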
Summary of the method: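 Steps: seed H295R cells and adhere overnight; stimulate with 10 uM forskolin for 48 h; replace with chemical-containing medium (0.1% DMSO) for 48 h; extract medium with MTBE; quantify 17alpha-hydroxyprogesterone by reverse-phase C18 HPLC-MS/MS against a 7-point curve.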

SMILES | outcome | AC50
CN(C)c1ccc2nc3ccc(=[N+](C)C)cc-3sc2c1 | inactive | 
O=C(OCc1ccccc1)c1ccc(O)cc1 |  | 13.5 µM (active)
C=C[C@@]1(C)CC(=O)[C@]2(O)[C@@]3(C)[C@@H](O)CCC(C)(C)[C@@H]3[C@H](O)[C@H](OC(C)=O)[C@@]2(C)O1 |  | 0.799 µM (active)
CC(C)(C)NC(=O)[C@H]1CC[C@H]2[C@@H]3CC[C@H]4NC(=O)C=C[C@]4(C)[C@H]3CC[C@]12C | inactive | 
COc1ccc(-c2coc3cc(O)cc(O)c3c2=O)cc1 |  | 7.4 µM (active)
C=CC(=O)OCCCCCCOC(=O)C=C | inactive | 
CC(C)(c1ccccc1)c1ccc(Nc2ccc(C(C)(C)c3ccccc3)cc2)cc1 |  | 0.359 µM (active)
CCOC(=O)C1=NN(c2ccc(Cl)cc2Cl)C(C)(C(=O)OCC)C1 (configuration not stated) | inactive | 
Cc1ccc([N+](=O)[O-])cc1N |  | 18.8 µM (active)
CCN1CN(CC)CN(CC)C1 | inactive | 
COc1ccc(C(=O)c2ccccc2)c(O)c1 | inactive | 
O=C(O)c1cc(O)c2ccccc2c1O | inactive | 

experiment: CEETOX_H295R_ANDR: CeeTox H295R High-throughput Steroidogenesis Assay for Androstenedione (ANDR) (AID 2283436); conditions: actives raise or lower the signal;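 also: human H295R adrenal cells exposed for 48 h with androstenedione measured in medium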
Summary of the method: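 48 h chemical exposure, H295R cells, DMEM/F12 + ITS+ and Nu-Serum. Medium androstenedione: MTBE extraction, C18 reverse-phase HPLC, ESI+ MS/MS. Fit bidirectional vs DMSO; MTT viability in same wells.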

SMILES | outcome | AC50
C=CC(=O)OCCCCCCOC(=O)C=C | inactive | 
CCOC(=O)C1=NN(c2ccc(Cl)cc2Cl)C(C)(C(=O)OCC)C1 (configuration not stated) | inactive | 
COc1ccc(C(=O)c2ccccc2)c(O)c1 |  | 25 µM (active)

experiment: CEETOX_H295R_CORTIC: CeeTox H295R High-throughput Steroidogenesis Assay for Corticosterone (CORTIC) (AID 2283437); conditions: actives raise or lower the signal;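 also: corticosterone secreted into medium quantified by mass spectrometry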;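 as to AC50: human H295R adrenal cells prestimulated with forskolin before chemical exposure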
Summary of the method: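 48 h forskolin (10 uM) prestim, then 48 h chemical exposure, final DMSO 0.1%. Readout: corticosterone in medium by LC-MS/MS after MTBE extraction. Gain/loss fit vs DMSO; MTT viability in same wells.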

SMILES | outcome | AC50
CN(C)c1ccc2nc3ccc(=[N+](C)C)cc-3sc2c1 | inactive | 
O=C(OCc1ccccc1)c1ccc(O)cc1 | inactive | 
C=C[C@@]1(C)CC(=O)[C@]2(O)[C@@]3(C)[C@@H](O)CCC(C)(C)[C@@H]3[C@H](O)[C@H](OC(C)=O)[C@@]2(C)O1 |  | 0.609 µM (active)
CC(C)(C)NC(=O)[C@H]1CC[C@H]2[C@@H]3CC[C@H]4NC(=O)C=C[C@]4(C)[C@H]3CC[C@]12C | inactive | 
COc1ccc(-c2coc3cc(O)cc(O)c3c2=O)cc1 | inactive | 
C=CC(=O)OCCCCCCOC(=O)C=C | inactive | 
CC(C)(c1ccccc1)c1ccc(Nc2ccc(C(C)(C)c3ccccc3)cc2)cc1 | inactive | 
CCOC(=O)C1=NN(c2ccc(Cl)cc2Cl)C(C)(C(=O)OCC)C1 (configuration not stated) | inactive | 
CCN1CN(CC)CN(CC)C1 | inactive | 
COc1ccc(C(=O)c2ccccc2)c(O)c1 |  | 11.1 µM (active)
O=C(O)c1cc(O)c2ccccc2c1O | inactive | 

experiment: CEETOX_H295R_CORTISOL: CeeTox H295R High-throughput Steroidogenesis Assay for Cortisol (AID 2283438); conditions: actives raise or lower the signal;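 also: cortisol secreted into medium quantified by LC-MS/MS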
Summary of the method: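 Cortisol synthesis by H295R cells is measured 48 h after chemical dosing, following a 48 h stimulation with 10 uM forskolin. Hormone is extracted and quantified by HPLC-MS/MS, and activity is fitted bidirectionally against the DMSO control.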

SMILES | outcome | AC50
CN(C)c1ccc2nc3ccc(=[N+](C)C)cc-3sc2c1 | inactive | 
O=C(OCc1ccccc1)c1ccc(O)cc1 |  | 36.9 µM (active)
C=C[C@@]1(C)CC(=O)[C@]2(O)[C@@]3(C)[C@@H](O)CCC(C)(C)[C@@H]3[C@H](O)[C@H](OC(C)=O)[C@@]2(C)O1 |  | 0.726 µM (active)
CC(C)(C)NC(=O)[C@H]1CC[C@H]2[C@@H]3CC[C@H]4NC(=O)C=C[C@]4(C)[C@H]3CC[C@]12C |  | 36.3 µM (active)
COc1ccc(-c2coc3cc(O)cc(O)c3c2=O)cc1 |  | 3.65 µM (active)
C=CC(=O)OCCCCCCOC(=O)C=C | inactive | 
CC(C)(c1ccccc1)c1ccc(Nc2ccc(C(C)(C)c3ccccc3)cc2)cc1 |  | 9.95 µM (active)
CCOC(=O)C1=NN(c2ccc(Cl)cc2Cl)C(C)(C(=O)OCC)C1 (configuration not stated) | inactive | 
CCN1CN(CC)CN(CC)C1 | inactive | 
COc1ccc(C(=O)c2ccccc2)c(O)c1 | inactive | 
O=C(O)c1cc(O)c2ccccc2c1O | inactive | 

experiment: CEETOX_H295R_ESTRADIOL: CeeTox H295R High-throughput Steroidogenesis Assay for Estradiol (AID 2283440); conditions: actives raise or lower the signal;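 also: estradiol secreted into medium quantified by LC-MS/MS after dansyl derivatisation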
Summary of the method: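 H295R cells pre-stimulated 48 h with 10 uM forskolin, then exposed 48 h to chemical in 0.1% DMSO. Medium estradiol quantified by MTBE extraction, dansyl derivatisation and HPLC-MS/MS; bidirectional fit versus DMSO; MTT viability required >/=70%.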

SMILES | outcome | AC50
CN(C)c1ccc2nc3ccc(=[N+](C)C)cc-3sc2c1 | inactive | 
O=C(OCc1ccccc1)c1ccc(O)cc1 |  | 50 µM (active)
C=C[C@@]1(C)CC(=O)[C@]2(O)[C@@]3(C)[C@@H](O)CCC(C)(C)[C@@H]3[C@H](O)[C@H](OC(C)=O)[C@@]2(C)O1 |  | 0.774 µM (active)
COc1ccc(-c2coc3cc(O)cc(O)c3c2=O)cc1 | inactive | 
C=CC(=O)OCCCCCCOC(=O)C=C | inactive | 
CCOC(=O)C1=NN(c2ccc(Cl)cc2Cl)C(C)(C(=O)OCC)C1 (configuration not stated) | inactive | 
CCN1CN(CC)CN(CC)C1 | inactive | 
COc1ccc(C(=O)c2ccccc2)c(O)c1 | inactive | 
O=C(O)c1cc(O)c2ccccc2c1O | inactive | 

Reference: PubChem BioAssay (EPA / NIEHS)
